Our source for the composite z-score and z-score values is PubChem BioAssay.

Assay [1] deals with Wnt5a (protein binding on small-molecule microarray). Description: small molecules binding Wnt5a protein – biophysical, small-molecule microarray, 635/667 nm fluorescence, primary screen (AID 1142).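 Further: fluorescence read at 667 nm with signal to noise per printed feature.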 Conditions: 635 nm fluorescence, higher = more signal.
A short description of assay [2]: ATP-based viability of Huh7 replicon cells – cell-based, CellTiter-Glo luminescence, basal, 48 h, cytotoxicity control for HCV replication inhibitor project, primary screen (AID 1143).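 Further: Huh7 hepatoma cells carrying a hepatitis C replication reporter with no stimulus; test concentration not given here.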 Conditions: higher = more signal, called active from +8 up or from −8 down.
Assay [3] is described as follows: Pseudomonas biofilm growth suppression – PAO1 strain, BacTiter-Glo luminescence, LB-PBS, primary screen (AID 1144). Particulars: P. aeruginosa PAO1 biofilm, 12 h, higher = more signal.
Assay [4] is described as follows: basal CRE-LacZ reporter activity in PC12 – cell-based, unstimulated, primary screen (AID 1145). Conditions: no forskolin, luminescence, 4.5 h, higher = more signal, called active from +8 up or from −8 down.
Assay [5] can be described thus: forskolin-driven CRE-LacZ activity in PC12 – cell-based, CRE-LacZ reporter, forskolin-stimulated, primary screen (AID 1146).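 Further: PC12 cells with 6xCRE LacZ reporter stimulated by forskolin 10 µM; beta-galactosidase reporter signal reflecting CREB driven transcription.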 Conditions: luminescence, 4.5 h, higher = more signal, called active from +8 up or from −8 down.
The target in assay [6] is Streptavidin (Streptomyces avidinii) (UniProt P22629). Description: compounds binding control protein streptavidin – biophysical, small-molecule microarray, 635/667 nm fluorescence, artefact control for SMM compound annotation, primary screen (AID 1147).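 Further: signal reflects streptavidin binding to arrayed compounds as a control protein.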 Particulars: higher = more signal.
A short description of assay [7]: probe aInhba binding on compound microarray – biochemical, small-molecule microarray, 635/667 nm fluorescence, primary screen (AID 1148).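 Further: score merges 667nm spot fluorescence with signal-to-noise for antibody binding to printed compounds.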 Conditions: higher = more signal.
Assay [8] deals with Torsin-1A (Homo sapiens) (UniProt O14656). Briefly: TOR1A wild-type binding on microarray – cell lysate, small-molecule microarray, lysate, 635/667 nm, primary screen (AID 1149). Conditions: COS7 hTOR1A-WT lysate, 635 nm fluorescence, higher = more signal.
For assay [9] the target is unchanged. Briefly: torsin A mutant lysate binding on microarrays – cell lysate, small-molecule microarray, COS7 lysate, 635/667 nm fluorescence, primary screen (AID 1150).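 Further: score pools 667 nm emission and signal to noise measuring lysate protein binding.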 Conditions: COS7 hTOR1A mutant lysate, 635 nm fluorescence, higher = more signal.
For assay [10], the system named is Sonic hedgehog protein (Shh). Description: Sonic hedgehog microarray binding compounds – biochemical, small-molecule microarray, 635/667 nm fluorescence, primary screen (AID 1151).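 Further: Shh protein binding to compounds spotted on small-molecule microarray slides; score combines spot fluorescence intensity with signal-to-noise across triplicate slides.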 Particulars: 635 nm fluorescence, higher = more signal.

Structures are written as SMILES. The source made the active and inactive calls. Unless noted, how the calls were made is not given here.

Torsin-1A (Homo sapiens), sequence (O14656 whole entry, looked up): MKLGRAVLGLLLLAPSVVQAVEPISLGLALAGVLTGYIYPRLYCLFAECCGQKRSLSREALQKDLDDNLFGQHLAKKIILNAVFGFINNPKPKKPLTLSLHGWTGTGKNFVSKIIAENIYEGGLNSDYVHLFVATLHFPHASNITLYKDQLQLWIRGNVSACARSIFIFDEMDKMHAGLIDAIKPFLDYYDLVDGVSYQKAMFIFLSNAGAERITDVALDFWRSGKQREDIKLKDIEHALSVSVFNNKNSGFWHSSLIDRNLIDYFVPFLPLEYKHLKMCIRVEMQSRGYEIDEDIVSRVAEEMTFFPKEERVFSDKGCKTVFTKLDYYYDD
Streptavidin (Streptomyces avidinii), sequence (P22629 whole entry, looked up): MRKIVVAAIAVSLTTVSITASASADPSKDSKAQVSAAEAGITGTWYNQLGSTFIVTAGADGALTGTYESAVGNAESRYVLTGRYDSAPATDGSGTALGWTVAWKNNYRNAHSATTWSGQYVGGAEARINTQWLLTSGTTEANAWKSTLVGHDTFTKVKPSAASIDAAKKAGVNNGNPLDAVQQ

As to `[N-]=[N+]=NCc1ccccc1C[C@@]1(C(=O)NCC(O)CO)N=C(c2ccc(OCCCO)cc2)O[C@@H]1c1ccccc1CN=[N+]=[N-]` (stereo not given in full), the composite z-score is 0.604 in [1]; 1.43 in assay [6]; 0.533 in assay [7]; 0.441 with Torsin-1A (Homo sapiens) [8]; 1.39 with Torsin-1A (Homo sapiens) [9]; -0.393 in assay [10]. The z-score in [2] is -1.84 (inactive); in assay [3], -0.376 (inactive); in [4], -0.435 (inactive); in [5], -0.554 (inactive).
On to `O=C/C=C/c1ccc(Cl)cc1`, for which the composite z-score in assay [1] is 0.268; in assay [6], -0.359; in [7], -0.179; in the assay with Torsin-1A (Homo sapiens) [8], -1.01; with Torsin-1A (Homo sapiens) [9], -0.786; in assay [10], -0.823. Further, the z-score in [2] is -2.45 (inactive); in [3] it was -0.421 (inactive); in [4] it was -0.258 (inactive); in [5] it was 0.716 (inactive).
For `COC(=O)[C@@]1(Cc2ccccc2)[C@H]2c3cc(C(=O)N4CCCC4)n(C)c3C[C@H]2CN1C(=O)c1ccccc1`, the composite z-score was 0.0131 in [1]; 1.64 in [6]; 0.271 in assay [7]; -0.212 with Torsin-1A (Homo sapiens) [8]; 0.0645 in the assay with Torsin-1A (Homo sapiens) [9]; -0.157 in assay [10]. The z-score in assay [2] was -1.6 (inactive); in assay [3] it was 0.218 (inactive); in assay [4] it was -0.182 (inactive); in assay [5], 0.504 (inactive).
In the case of `CC(C)N1C(=O)C[C@@](C(=O)NCc2ccccc2)(c2ccc([N+](=O)[O-])cc2)[C@H]1c1ccc(CO)cc1`, the composite z-score in assay [1] is -0.214; in assay [6], -0.939; in assay [7], 0.0275; in the assay with Torsin-1A (Homo sapiens) [8], 1.35; in the assay with Torsin-1A (Homo sapiens) [9], 0.529; in assay [10] it was 0.235. Moreover, the z-score in [2] was -1.5 (inactive); in assay [3], -0.936 (inactive); in assay [4], 1.03 (inactive); in assay [5], -0.703 (inactive).
With `COCCOC(=O)N1C(=O)[C@@]2(c3cc(C#CCC(C(=O)OC)C(=O)OC)ccc31)[C@H](c1ccccc1OCCO)N1[C@H](c3ccccc3)[C@H](c3ccccc3)OC(=O)[C@H]1[C@@H]2C(N)=O`, the composite z-score in assay [1] was found to be 0.53; in assay [6], 0.0558; in assay [7], 0.137; in the assay with Torsin-1A (Homo sapiens) [8] it was 0.402; with Torsin-1A (Homo sapiens) [9] it was 0.689; in [10], 1.52. Besides, the z-score in assay [2] was -3.11 (inactive); in assay [3] it was 0.451 (inactive); in assay [4], 1.16 (inactive); in assay [5], 2.17 (inactive).
As to `CC(C)(C)OC(=O)CC[C@@]1(C(=O)O)N=C(c2ccc(OCCCO)cc2)O[C@@H]1c1ccccc1N=[N+]=[N-]`, the composite z-score is 0.52 in [1]; 1.01 in [6]; 0.179 in assay [7]; 1.21 in the assay with Torsin-1A (Homo sapiens) [8]; 1.22 in the assay with Torsin-1A (Homo sapiens) [9]; -0.905 in assay [10]. Besides, the z-score is 0.0429 (inactive) in [2], 0.561 (inactive) in assay [3], -0.183 (inactive) in assay [4] and -0.406 (inactive) in assay [5].
For `CC(C)CNC(=O)[C@@]1(c2ccc([N+](=O)[O-])cc2)CC(=O)N(CC23CC4CC(CC(C4)C2)C3)[C@@H]1c1ccc(CO)cc1`, the composite z-score in assay [1] is 0.239; in assay [6], -0.256; in [7], -0.0442; in the assay with Torsin-1A (Homo sapiens) [8], 1.16; with Torsin-1A (Homo sapiens) [9], 0.395; in assay [10] it was 1.04. For the same compound, the z-score in assay [2] was -4.7 (inactive); in assay [3] it was 0.677 (inactive); in [4] it was -0.0888 (inactive); in [5], -1.32 (inactive).
Take `O=C1C=CC(=O)[C@@H]2CC(COc3ccccc3)=C3[C@@H](CCc4ccccc4)OB(O)C[C@@H]3[C@H]12`: the composite z-score in assay [1] is 0.135; in assay [6] it was -0.132; in assay [7] it was -0.231; with Torsin-1A (Homo sapiens) [8] it was -0.386; in the assay with Torsin-1A (Homo sapiens) [9], -0.0222; in assay [10] it was 1.3. Besides, the z-score in assay [2] was -2.77 (inactive); in assay [3], 0.452 (inactive); in [4] it was 4.76 (inactive); in assay [5] it was 4.47 (inactive).
As for `Cc1ccc(S[C@]2(C(=O)NCc3ccccc3)CC(=O)N(Cc3ccccc3Cl)[C@@H]2c2ccc(CO)cc2I)cc1`, the composite z-score was -0.657 in [1]; -0.15 in assay [6]; -0.0963 in assay [7]; -2.03 with Torsin-1A (Homo sapiens) [8]; -1.65 with Torsin-1A (Homo sapiens) [9]; 0.262 in [10]. The z-score in assay [2] is -1.68 (inactive); in [3], -1.12 (inactive); in assay [4] it was -0.258 (inactive); in [5], 1.72 (inactive).
Take `COCCOC(=O)N1C(=O)[C@@]2(c3cc(C#CC4=CCCCC4)ccc31)[C@H](C(=O)N1CCc3cc(OC)c(OC)cc3C1)[C@H]1C(=O)O[C@H](c3ccccc3)[C@H](c3ccccc3)N1[C@@H]2c1ccccc1OCCO`: the composite z-score in assay [1] was 0.192; in [6], 0.154; in [7], 0.0939; with Torsin-1A (Homo sapiens) [8] it was 0.198; with Torsin-1A (Homo sapiens) [9], 0.274; in assay [10], 2.05. The z-score in [2] was -1.3 (inactive); in assay [3] it was 0.597 (inactive); in assay [4] it was 0.0736 (inactive); in assay [5] it was -1.14 (inactive).
As to `COC(=O)C(CC#Cc1ccc2c(c1)[C@]1(C(=O)N2)[C@H](C(=O)NC[C@H](O)c2ccccc2)[C@H]2C(=O)O[C@H](c3ccccc3)[C@H](c3ccccc3)N2[C@@H]1c1ccc(OCCO)cc1)C(=O)OC`, the composite z-score turned out to be 1.08 in [1]; 2.55 in assay [6]; 0.859 in assay [7]; 1.69 with Torsin-1A (Homo sapiens) [8]; 1.09 with Torsin-1A (Homo sapiens) [9]; 1.6 in assay [10]. The z-score is -1.02 (inactive) in assay [2], -0.419 (inactive) in assay [3], 0.0653 (inactive) in [4] and -0.291 (inactive) in assay [5].
Consider `O=C1OCC=C[C@H]2OC34C=CCN(c5ccc6ccccc6c5)C(=O)[C@H]3N(CCCO)C(=O)[C@@H]4[C@@H]12` (stereo not given in full), for which the composite z-score in assay [1] was -0.701; in [6] it was -0.835; in assay [7] it was -0.0675; in the assay with Torsin-1A (Homo sapiens) [8], -1.69; with Torsin-1A (Homo sapiens) [9], -1.38; in assay [10], -0.372. Further, the z-score is -2.14 (inactive) in [2], 0.179 (inactive) in [3], 0.337 (inactive) in [4] and 0.27 (inactive) in assay [5].
In the case of `O=C(O)[C@H]1C[C@H]2C(=O)NCC(=O)N2[C@H]1c1ccc(O)cc1`, the composite z-score is -0.0071 in assay [1]; -0.54 in assay [6]; -0.168 in [7]; 0.562 with Torsin-1A (Homo sapiens) [8]; -0.0135 with Torsin-1A (Homo sapiens) [9]; 0.751 in [10]. Also, the z-score was -0.283 (inactive) in [2], -0.642 (inactive) in [3], -0.13 (inactive) in [4] and -0.108 (inactive) in [5].
For the compound `CC(C)N1C(=O)[C@@]2(c3ccc([N+](=O)[O-])cc3)CC(=O)N(CC34CC5CC(CC(C5)C3)C4)[C@@H]2c2ccc(CO)cc21`, the composite z-score was -0.61 in [1]; -0.842 in assay [6]; 0.195 in assay [7]; -1.81 with Torsin-1A (Homo sapiens) [8]; -0.858 with Torsin-1A (Homo sapiens) [9]; 0.453 in assay [10]. Moreover, the z-score in assay [2] is -0.36 (inactive); in assay [3], -0.292 (inactive); in assay [4] it was 0.452 (inactive); in [5], -0.41 (inactive).
